Reference: PubChem BioAssay (Tox21)
Records with an inconclusive call do not appear. The source made the active and inactive calls. Unless noted, calls follow the shape of the full dose curve.

Assays:
[1] = Nuclear factor erythroid 2-related factor 2/antioxidant responsive element (Nrf2/ARE) small molecule agonists: qHTS cell viability counter screen in human keratinocytes (AID 1919968; active = well fitted curve in the direction sought with a large enough effect in the repeat runs; an effect the other way counts as inactive or inconclusive; also: nearly all actives have a fitted effect of over 55% in size; also: potency is read from the fitted curve at half-maximal effect)
Summary of the method: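 Cells of the KeratinoSens line were plated at 1,500 per well and left for 5 h before compound transfer from DMSO stocks. After a 23 h incubation (37 C, 5% CO2), CellTiter-Fluor was added. Signal was taken as fluorescence intensity 1 h later.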

[2] = Nuclear factor erythroid 2-related factor 2/antioxidant responsive element (Nrf2/ARE) small molecule agonists: luciferase reporter gene qHTS assay in human keratinocytes (AID 1919969); also: nearly all actives have a fitted effect of over 35% in size; also: potency is read from the fitted curve at half-maximal effect
[3] = molecular target: Gonadotropin-releasing hormone receptor (Homo sapiens) (UniProt P30968); assay: Human gonadotropin-releasing hormone receptor (GnRHR) small molecule agonists, calcium flux assay in GnRHR-HEK293 cells (AID 1920063); also: nearly all actives have a fitted effect of over 35% in size
Sequence of Gonadotropin-releasing hormone receptor (Homo sapiens) (P30968 whole entry, looked up): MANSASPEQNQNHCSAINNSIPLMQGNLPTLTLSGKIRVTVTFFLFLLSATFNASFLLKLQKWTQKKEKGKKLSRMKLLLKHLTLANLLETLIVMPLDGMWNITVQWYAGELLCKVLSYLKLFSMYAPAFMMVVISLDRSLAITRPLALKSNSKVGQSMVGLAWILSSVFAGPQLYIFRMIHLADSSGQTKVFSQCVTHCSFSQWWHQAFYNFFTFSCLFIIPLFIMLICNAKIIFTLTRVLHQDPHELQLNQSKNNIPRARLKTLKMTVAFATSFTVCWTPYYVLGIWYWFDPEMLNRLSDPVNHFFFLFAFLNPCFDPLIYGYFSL
Summary of the method: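 Compounds dissolved in DMSO are pin-transferred onto dye-loaded GnRHR-HEK293 cells, which were seeded 18 h before at 37 C/5% CO2. Calcium signal is read as fluorescence intensity at 1 s intervals for 3 min.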

[4] = molecular target: KiSS-1 receptor (Homo sapiens) (UniProt Q969F8); assay: Human kisspeptin (KISS1R) small molecule agonists, calcium flux assay in KISS1R-HEK293 cells (AID 1920064; active = well fitted curve in the direction sought with a large enough effect in the repeat runs; an effect the other way counts as inactive or inconclusive)
Sequence of KiSS-1 receptor (Homo sapiens) (Q969F8 whole entry, looked up): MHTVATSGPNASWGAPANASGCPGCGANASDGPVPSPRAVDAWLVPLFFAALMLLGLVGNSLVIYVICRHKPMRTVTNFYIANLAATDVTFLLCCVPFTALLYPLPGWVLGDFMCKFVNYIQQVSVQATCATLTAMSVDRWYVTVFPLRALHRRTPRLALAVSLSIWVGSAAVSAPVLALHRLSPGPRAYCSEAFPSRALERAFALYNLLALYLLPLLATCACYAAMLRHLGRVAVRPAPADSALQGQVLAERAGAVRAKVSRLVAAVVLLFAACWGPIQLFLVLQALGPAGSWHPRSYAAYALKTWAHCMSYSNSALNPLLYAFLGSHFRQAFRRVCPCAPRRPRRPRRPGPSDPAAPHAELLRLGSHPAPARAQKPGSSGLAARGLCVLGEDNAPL
Summary of the method: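 Cell line: HEK293, stable human KISS1R. Dye loading 1 h at 37 C after 18 h culture. Read: kinetic fluorescence, 480/540 nm, 3 min at 1 s intervals.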

[5] = G protein-coupled receptor (GPCR) small molecule agonists, calcium flux assay: HEK293 wild type cell line counter screen (AID 1920065)
Summary of the method: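 Tox21 10K compounds, 15 concentrations each in triplicate, pin-transferred in DMSO onto dye-loaded cells; kinetic read at 480/540 nm for 3 min, 1 s intervals.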

[6] = p53 small molecule agonists, cell-based qHTS assay with rat liver microsomes (AID 1963578)
Summary of the method: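 Metabolic activation is supplied by rat liver microsomes with NADPH (each 0.5 mg/mL final). p53RE-bla cells incubate with compound 16 h at 37 C; reporter activity is measured by LiveBLAzer fluorescence.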

[7] = p53 small molecule agonists, cell-based qHTS assay with human liver microsomes: qHTS cell viability counter screen (AID 1963579); also: nearly all actives have a fitted effect of over 45% in size
Summary of the method: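 After the 460/530 nm beta-lactamase read, CellTiter-Glo was added to the same wells and luminescence measured after 30 min at room temperature, giving viability of p53RE-bla cells treated 16 h with compounds plus microsomes and NADPH.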

[8] = p53 small molecule agonists, cell-based qHTS assay with rat liver microsomes: qHTS cell viability counter screen (AID 1963580); also: nearly all actives have a fitted effect of over 45% in size
Summary of the method: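 Luminescent ATP readout (CellTiter-Glo, 30 min at room temperature) reports viability of p53RE-bla HCT-116 cells after 16 h at 37 C with test compounds under metabolic activation by rat liver microsomes and NADPH at 0.5 mg/mL final each.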

[9] = p53 small molecule agonists, cell-based qHTS assay: qHTS cell viability counter screen (AID 1963581); also: nearly all actives have a fitted effect of over 45% in size
Summary of the method: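 ATP content measured by luminescence in HCT-116 p53RE-bla cells treated 16 h at 37 C, same wells as the reporter screen.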

[10] = molecular target: 5-hydroxytryptamine receptor 2A (Homo sapiens) (UniProt P28223); assay: 5-hydroxytryptamine receptor 2A (HTR2A) small molecule antagonists, cell-based qHTS assay (AID 1963586); also: nearly all actives have a fitted effect of over 45% in size
Sequence of 5-hydroxytryptamine receptor 2A (Homo sapiens) (P28223 whole entry, looked up): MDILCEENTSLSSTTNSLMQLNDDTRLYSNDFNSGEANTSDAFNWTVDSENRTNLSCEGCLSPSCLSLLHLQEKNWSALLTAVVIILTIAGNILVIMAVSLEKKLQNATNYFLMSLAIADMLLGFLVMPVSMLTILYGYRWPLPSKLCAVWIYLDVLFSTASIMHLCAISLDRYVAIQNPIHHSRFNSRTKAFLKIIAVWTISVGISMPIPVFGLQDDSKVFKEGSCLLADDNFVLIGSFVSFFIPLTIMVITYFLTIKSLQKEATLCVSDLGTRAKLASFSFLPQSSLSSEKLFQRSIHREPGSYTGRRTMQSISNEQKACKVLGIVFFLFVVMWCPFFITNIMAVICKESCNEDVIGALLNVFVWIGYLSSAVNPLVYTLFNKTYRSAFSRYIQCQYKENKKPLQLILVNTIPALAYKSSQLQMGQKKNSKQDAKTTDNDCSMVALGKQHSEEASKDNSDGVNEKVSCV
Summary of the method: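 CHO cells stably expressing human HTR2A were plated for 18 h at 37 C, then loaded with calcium dye for 1 h. Compounds were preincubated 5 min at room temperature before DOI (4 nM solution) was added. Kinetic fluorescence was read for 3 min.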

[11] = molecular target: 5-hydroxytryptamine receptor 2A (Homo sapiens) (UniProt P28223); assay: 5-hydroxytryptamine receptor 2A (HTR2A) small molecule agonists, cell-based qHTS assay (AID 1963587); also: nearly all actives have a fitted effect of over 30% in size
Summary of the method: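 HTR2A-CHO cells, plated 18 h at 37 C/5% CO2, dye-loaded 1 h at 37 C; compounds in DMSO added by pin tool (agonist mode). Intracellular calcium flux read as kinetic fluorescence on FDSS over 2 min at 1 s intervals.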

[12] = molecular target: Muscarinic acetylcholine receptor M1 (Homo sapiens) (UniProt P11229); assay: Cholinergic receptor muscarinic 1 (CHRM1) small molecule agonists, cell-based qHTS assay (AID 1963589); also: nearly all actives have a fitted effect of over 35% in size
Sequence of Muscarinic acetylcholine receptor M1 (Homo sapiens) (P11229 whole entry, looked up): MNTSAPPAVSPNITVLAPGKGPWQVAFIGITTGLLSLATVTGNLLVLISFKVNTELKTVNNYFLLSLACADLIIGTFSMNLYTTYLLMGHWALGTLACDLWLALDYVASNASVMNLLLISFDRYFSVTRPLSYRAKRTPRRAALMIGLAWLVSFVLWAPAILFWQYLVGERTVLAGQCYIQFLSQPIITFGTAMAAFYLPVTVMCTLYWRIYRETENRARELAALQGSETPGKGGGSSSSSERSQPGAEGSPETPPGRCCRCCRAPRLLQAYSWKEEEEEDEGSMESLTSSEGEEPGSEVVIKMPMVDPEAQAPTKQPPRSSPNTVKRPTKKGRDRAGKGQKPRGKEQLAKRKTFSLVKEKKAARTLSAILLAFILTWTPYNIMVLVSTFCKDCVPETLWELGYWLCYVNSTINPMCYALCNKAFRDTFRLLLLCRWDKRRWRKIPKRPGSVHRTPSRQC
Summary of the method: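 Homogeneous fluorescence calcium flux, agonist mode. Human M1-expressing CHO cells; compound dosed at 15 concentrations, three independent runs; signal sampled every 1 sec.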

[13] = cAMP Responsive Elements (CRE) small molecule agonists, cell-based qHTS assay (AID 1963590)
Summary of the method: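 HEK 293T cells stably bearing CRE-bla were plated at 2,000 cells per well and rested 18 h. Compounds, positive controls or DMSO were added for 3 h at 37 C. LiveBLAzer B/G substrate was then loaded for 2 h at room temperature.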

[14] = cAMP Responsive Elements (CRE) small molecule antagonists, cell-based qHTS assay (AID 1963591; active = well fitted inhibition curve with a large enough effect in the signal ratio in the repeat runs, not every such curve was filed as active; the % refers to the signal ratio)
Summary of the method: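 First, CRE-bla HEK293T cells settled 18 h at 37 C. Next, compound and 0.25 uM final NKH477 were applied for 3 h. Last, LiveBLAzer B/G substrate was loaded for 2 h at room temperature.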

[15] = molecular target: D(2) dopamine receptor (Homo sapiens) (UniProt P14416); assay: Dopamine D2 receptor (DRD2) small molecule agonists, cell-based qHTS assay (AID 1963594); also: nearly all actives have a fitted effect of over 35% in size
Sequence of D(2) dopamine receptor (Homo sapiens) (P14416 whole entry, looked up): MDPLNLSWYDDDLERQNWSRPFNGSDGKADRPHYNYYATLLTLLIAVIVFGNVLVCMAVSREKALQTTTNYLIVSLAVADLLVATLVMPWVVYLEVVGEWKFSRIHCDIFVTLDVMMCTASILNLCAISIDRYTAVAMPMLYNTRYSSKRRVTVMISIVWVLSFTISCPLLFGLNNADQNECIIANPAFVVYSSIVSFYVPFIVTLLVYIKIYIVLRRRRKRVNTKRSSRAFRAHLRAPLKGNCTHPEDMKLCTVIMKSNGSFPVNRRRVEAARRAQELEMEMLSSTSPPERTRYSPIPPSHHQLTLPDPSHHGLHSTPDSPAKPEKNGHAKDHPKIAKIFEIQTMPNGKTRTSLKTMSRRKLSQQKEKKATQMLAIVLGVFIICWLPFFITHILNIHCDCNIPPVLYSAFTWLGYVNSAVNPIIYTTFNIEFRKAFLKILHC
Summary of the method: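 HEK293 cells stably expressing DRD2 were cultured 24 h at 37 C, then given Ro20-1724 (0.1 mM final) and compounds for 10 min at room temperature. NKH477 (200nM) was then added for 30 min. cAMP was read by HTRF.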

[16] = molecular target: D(2) dopamine receptor (Homo sapiens) (UniProt P14416); assay: Dopamine D2 receptor (DRD2) small molecule antagonists, cell-based qHTS assay (AID 1963595; active = well fitted inhibition curve with a large enough effect in the signal ratio in the repeat runs, with a control signal flat; the % refers to the signal ratio)
Summary of the method: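 DRD2-HEK293; 0.1 mM Ro20-1724; cpd 10 min RT; NKH477 200 nM + quinpirole 12 nM, 30 min RT; HTRF cAMP (cAMP-d2/anti-cAMP cryptate), 665/620 nm ratio after 1 h.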

[17] = p53 small molecule agonists, cell-based qHTS assay (AID 1963582; active = well fitted activation curve with a large enough effect in the signal ratio in the repeat runs, not every such curve was filed as active; the % refers to the signal ratio)
Summary of the method: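 16 h compound exposure (37 C) of p53 response element–bla cells, preceded by 5 h recovery at 37 C/5% CO2; read-out via LiveBLAzer B/G FRET substrate, 2 h RT, fluorescence intensity.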

[18] = p53 small molecule agonists, cell-based qHTS assay with human liver microsomes (AID 1963577);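 also: p53 response element beta-lactamase reporter cells with liver microsomes plus NADPH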
Summary of the method: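 Steps: plate p53RE-bla cells, incubate 5 h at 37 C; add compound in DMSO; add microsomes (0.5 mg/mL final) and NADPH (0.5 mg/mL final); incubate 16 h at 37 C; add LiveBLAzer, 2 h RT; read fluorescence.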

[19] = molecular target: Muscarinic acetylcholine receptor M1 (Homo sapiens) (UniProt P11229); assay: Cholinergic receptor muscarinic 1 (CHRM1) small molecule antagonists, cell-based qHTS assay (AID 1963588); also: nearly all actives have a fitted effect of over 40% in size; also: potency is read from the fitted curve at half-maximal effect
Summary of the method: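 Compounds were tested at 15 concentrations in three independent runs. Dye-loaded CHRM1-CHO cells were exposed 5 min at room temperature before stimulation by acetylcholine added at 50nM. Intracellular calcium was read kinetically on FDSS for 3 min.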

[20] = molecular target: Beta-2 adrenergic receptor (Homo sapiens) (UniProt P07550); assay: Adrenergic beta2 receptor (ADRB2) small molecule antagonists, cell-based qHTS assay (AID 1963592); also: series mostly up to about 92 µM; nearly all actives have a fitted effect of over 50% in size
Sequence of Beta-2 adrenergic receptor (Homo sapiens) (P07550 whole entry, looked up): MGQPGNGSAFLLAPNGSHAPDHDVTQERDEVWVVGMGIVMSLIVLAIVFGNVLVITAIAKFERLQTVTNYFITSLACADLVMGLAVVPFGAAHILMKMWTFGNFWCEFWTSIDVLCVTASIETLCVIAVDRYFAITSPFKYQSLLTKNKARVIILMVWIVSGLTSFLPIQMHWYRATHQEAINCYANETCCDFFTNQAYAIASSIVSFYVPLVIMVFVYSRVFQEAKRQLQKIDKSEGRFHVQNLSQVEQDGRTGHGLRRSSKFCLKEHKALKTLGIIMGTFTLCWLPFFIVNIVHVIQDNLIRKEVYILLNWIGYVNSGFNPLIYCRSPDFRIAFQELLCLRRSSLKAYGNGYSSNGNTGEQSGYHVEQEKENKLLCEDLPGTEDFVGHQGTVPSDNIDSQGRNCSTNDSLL
Summary of the method: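 Assay format: CHO-ADRB2 cells, 18-20hr seeding at 37C/5% CO2, then compound plus 1nM isoproterenol agonist mix for 0.5hr RT. Homogeneous time-resolved fluorescence cAMP detection after 1hr, expressed as 665/615 nm ratio.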
% is scaled to controls: 0 for no effect and ±100 for the full control effect.

CC(=O)Nc1ccc(C)cc1C
inactive: Potency [1] | Potency [2] | Potency [3] | outcome [4] | outcome [5] | Potency [6] | Potency [7] | Potency [8] | Potency [9] | Potency [10] | Potency [11] | Potency [12] | Potency [13] | Potency [14] | Potency [15] | Potency [16]

CN1CCN(CCCN2c3ccccc3Sc3ccc(Cl)cc32)CC1
inactive: Potency [1] | Potency [2] | Potency [3] | outcome [4] | outcome [5] | Potency [6] | Potency [7] | Potency [8] | Potency [9] | Potency [17] | Potency [15]

CC(C)(Oc1ccc(Cl)cc1)C(=O)OCCCOC(=O)C(C)(C)Oc1ccc(Cl)cc1
inactive: Potency [1] | Potency [2] | Potency [3] | outcome [4] | Potency [18] | Potency [6] | Potency [7] | Potency [8] | Potency [9] | Potency [17] | Potency [10] | Potency [11] | Potency [19] | Potency [12] | Potency [13] | Potency [15]

C=CCn1c(=O)n(CC=C)c(=O)n(CC=C)c1=O
inactive: Potency [1] | Potency [2] | Potency [3] | outcome [4] | Potency [18] | Potency [6] | Potency [7] | Potency [8] | Potency [9] | Potency [17] | Potency [10] | Potency [11] | Potency [19] | Potency [12] | Potency [13] | Potency [15] | Potency [16]

c1cc[nH]c1
inactive: Potency [1] | Potency [2] | Potency [3] | outcome [4] | outcome [5] | Potency [6] | Potency [9] | Potency [17] | Potency [10] | Potency [11] | Potency [19] | Potency [12] | Potency [13] | Potency [14] | Potency [15] | Potency [16]

CCOC(=O)OCC/C(SC(=O)OCC)=C(\C)N(C=O)Cc1cnc(C)nc1N
inactive: Potency [1] | Potency [2] | Potency [3] | outcome [4] | outcome [5] | Potency [6] | Potency [7] | Potency [8] | Potency [17] | Potency [10] | Potency [19] | Potency [12] | Potency [13] | Potency [14] | Potency [20]

Clc1ccc(C(Cn2ccnc2)OCc2c(Cl)cccc2Cl)c(Cl)c1 (stereo not given)
active: Potency [1] 23.7 µM | Potency [2] 11.9 µM | Potency [19] 11.6 µM
inactive: Potency [3] | outcome [4] | outcome [5] | Potency [6] | Potency [7] | Potency [8] | Potency [12] | Potency [13] | Potency [20] | Potency [15] | Potency [16]

CCOC(=O)N1CCC(n2c(=O)[nH]c3cc(Cl)ccc32)CC1
inactive: Potency [1] | Potency [2] | Potency [3] | outcome [4] | outcome [5] | Potency [6] | Potency [8] | Potency [9] | Potency [10] | Potency [19] | Potency [12] | Potency [20] | Potency [15]

Nc1ncnc(Nc2ccccc2)n1
inactive: Potency [1] | Potency [2] | Potency [3] | outcome [4] | outcome [5] | Potency [6] | Potency [8] | Potency [9] | Potency [17] | Potency [10] | Potency [11] | Potency [19] | Potency [12] | Potency [13] | Potency [20] | Potency [15] | Potency [16]

CCCCCCCCCCc1ccccc1
inactive: Potency [1] | Potency [2] | Potency [3] | outcome [4] | outcome [5] | Potency [6] | Potency [7] | Potency [8] | Potency [17] | Potency [10] | Potency [11] | Potency [19] | Potency [12] | Potency [13] | Potency [14] | Potency [20] | Potency [16]

CCCCCCCCCCOc1cc2c(=O)c(C(=O)OCC)c[nH]c2cc1OCC
inactive: activity change, negative = cytotoxicity [1] -4.24% [at 8.39 µM] | activity, positive = activation [2] -2.6% [at 8.39 µM] | activity change [3] 0.343% [at 5.22 µM, stronger effect = higher value] | activation [4] -0.128% [at 6.97 µM] | activation [18] 2.59% [at 5.99 µM] | activation [6] 0.878% [at 5.99 µM] | activity change, negative = cytotoxicity [7] 0.282% [at 5.99 µM] | activity change, negative = cytotoxicity [8] 11.2% [at 5.99 µM] | activity change, negative = cytotoxicity [9] -13% [at 5.99 µM] | activation [17] 4.71% [at 5.99 µM] | activity, negative = inhibition [10] 23.4% [at 5.62 µM] | activation [11] 1.5% [at 7.02 µM] | activity, negative = inhibition [19] -9.72% [at 5.58 µM] | activation [12] 0.0185% [at 6.97 µM] | activation [13] 0.069% [at 8.39 µM] | activity change, negative = inhibition [14] 0.102% [at 8.39 µM] | activation [15] -15.9% [at 8.39 µM] | activity change, negative = inhibition [16] 8.14% [at 8.38 µM]

CCOC(=O)CCCCCCCCC(=O)OCC
inactive: Potency [1] | Potency [2] | Potency [3] | outcome [4] | outcome [5] | Potency [6] | Potency [8] | Potency [9] | Potency [17] | Potency [10] | Potency [11] | Potency [19] | Potency [12] | Potency [13] | Potency [14] | Potency [20] | Potency [15]

COC(=O)CCCCC(CCSS/C(CCO)=C(\C)N(C=O)Cc1cnc(C)nc1N)SC(C)=O (stereo not given)
inactive: Potency [1] | Potency [2] | Potency [3] | outcome [4] | outcome [5] | Potency [6] | Potency [7] | Potency [8] | Potency [17] | Potency [11] | Potency [19] | Potency [12] | Potency [13] | Potency [20] | Potency [15] | Potency [16]

C=C1C(CCl)(CCl)C2(Cl)C(Cl)C(Cl)C1(Cl)C2(Cl)Cl (stereo not given)
active: Potency [1] 38.1 µM | Potency [2] 15.2 µM
inactive: Potency [3] | outcome [4] | outcome [5] | Potency [6] | Potency [8] | Potency [10] | Potency [11] | Potency [12] | Potency [15] | Potency [16]

O=C(Nc1ccccc1)c1cc([N+](=O)[O-])ccc1Cl
inactive: Potency [1] | Potency [3] | outcome [4] | outcome [5] | Potency [6] | Potency [7] | Potency [8] | Potency [10] | Potency [11] | Potency [19] | Potency [12] | Potency [20] | Potency [15] | Potency [16]
active: Potency [2] 61.1 µM
